Among the data in PubChem BioAssay are z-score values, retold here.

Activity calls are given as the source filed them.

The assay is described as follows: basal CRE-LacZ reporter activity in PC12 – cell-based, unstimulated, primary screen (AID 1145). The settings on record: no forskolin, luminescence, 4.5 h, higher = more signal, called active from +8 up or from −8 down.
Consider `CC(=O)OC[C@H]1O[C@@H](ON=C[C@@H](C)[C@H](OCc2ccccc2)C(C)C)[C@H](OC(C)=O)[C@@H](OC(C)=O)[C@@H]1OC(C)=O`, for which the z-score is 2.19 (inactive). As to `CN1C(=O)C2C=CC(C(O)C(c3ccccc3)c3ccccc3)N(NC(=O)OC(C)(C)C)C2C1=O` (stereo unspecified), the z-score was -0.136 (inactive). For the molecule `COC(=O)C1=C(C)N(Cc2ccccc2)[C@]23O[C@](C(=O)OC)(C(=O)N2[C@@H]1c1ccccc1)[C@H]1CCOC(=O)[C@H]13`, the z-score is 0.286 (inactive). With `C=C(CCCC)C(=O)CC[C@@H](OC(C)=O)c1cccc(OCCO)c1`, the z-score was 9.03 (active). On to `CO[C@@H]1COC(=O)CC=C[C@@H](C)[C@@H]2C=C[C@@H](O)[C@@H](COC(=O)CC=C[C@H]1C)O2`, for which the z-score was 0.343 (inactive). For `COC(=O)[C@@]1(Cc2ccccc2)[C@H]2c3cc(C(=O)N4CCCC4)n(Cc4ccccn4)c3C[C@H]2CN1C(=O)c1ccccc1` the value was 0.201 (inactive); for `CCOC(=O)NN=C1C[C@@H](O)[C@@H](O)[C@@H]2[C@@H]3C(=O)N(C(C)(C)C)C(=O)[C@@H]3CC[C@@H]12`, -0.0246 (inactive); for `C=CCN1C(=O)[C@]2(O[C@H](CCn3cc(CCO)nn3)[C@@H]([Si](C)(C)c3ccc(OC)cc3)[C@@H]2C)c2cc(N3CCOC3=O)ccc21`, 7.08 (inactive). For `CCOc1ccc(N2C(=O)/C(=C/C=C/c3ccccc3OC)S(=O)(=O)C2c2cccc([N+](=O)[O-])c2)cc1` (stereo unspecified) the value was 0.0026 (inactive); for `O[C@@H](Cc1ccccc1)[C@H]1C2C=CCCC(c3ccccc3)=C2CN1Cc1cccc(Cl)c1` (stereo partly specified), 2.58 (inactive); for `CO[C@H]1O[C@H](CO)[C@@H](OC(=O)Nc2ccc(C#N)cc2)[C@H](OC(=O)c2cc3ccccc3[nH]2)[C@H]1OC(=O)c1cc2ccccc2[nH]1`, 0.484 (inactive). For `Cc1ccc(S(=O)(=O)N[C@@H]2COC(=O)[C@H](C)COC(=O)CC=C[C@H]2C)cc1` the value was 0.0676 (inactive). As to `C=CC[C@@H]1C=C[C@H](ON=C2c3cc(OC)ccc3O[C@H](c3cccc(OC)c3)[C@H]2O)[C@@H](CO)O1`, the z-score was 5.59 (inactive). As to `C=CCC(OC(C)=O)[C@@H]1[C@@H](N(Cc2cc3ccccc3o2)C(=O)Cc2ccc(F)cc2)c2cc(OCCCO)ccc2N1C(=O)Cc1ccc(OC)cc1` (stereo partly specified), the z-score is 1.27 (inactive). For `CCOC(=O)[C@H](CC(C)C)NC(=O)CCC1CC(OC(=O)NCCc2ccc(F)cc2)CC2(CCCC(COC(=O)NCc3ccccc3)O2)O1` (stereo partly specified) the value was 0.199 (inactive); for `O=C1[C@H]2[C@H]3[C@H](O)[C@H](O)CC(=NOC[C@@H](O)COCc4ccco4)[C@H]3CC[C@H]2C(=O)N1Cc1ccc2c(c1)OCO2`, -0.657 (inactive); for `CC(CCC(=O)OC[C@H]1O[C@H](C#Cc2ccccc2)C=C[C@@H]1Oc1ccc(C)cc1)=NOC[C@@H](O)[C@H]1O[C@@H]2OC(C)(C)O[C@@H]2[C@H]1O`, 0.099 (inactive). For `CC(C)(C)N1CC=CC23O[C@@H]4C=CCCOC(=O)C4[C@H]2C(=O)N(CCCCCO)[C@@H]3C1=O` (stereo partly specified) the value was 0.333 (inactive); for `CCc1cc2c(nc1CC)CCN(CCC(C)=NO[C@@H](C)c1cc(-c3c(C)cc(C)cc3C)no1)C2`, 0.429 (inactive). For `CC(C)CON=C1C[C@@H](O)[C@@H](O)[C@@H]2[C@@H]3C(=O)N(Cc4ccccc4)C(=O)[C@@H]3CC[C@@H]12` the value was -0.203 (inactive).

Regarding `COCCCNC(=O)[C@@]1(C)c2ccccc2C(=O)N(Cc2ccc(OC(F)(F)F)cc2)[C@H]1c1ccc(CO)cc1`, the z-score was 0.585 (inactive). For `O=C1C2=CC[C@H]3C(=O)N(Cc4ccc5c(c4)OCO5)C(=O)[C@H]3[C@H]2[C@H](O)[C@@H]2O[C@H]12` the value was -0.385 (inactive).

Take `COc1ccc(O[C@H]2C=C[C@@H](c3ccccc3)O[C@@H]2COC(=O)CCC(C)=NOC(C)CN2CCCCc3nc(C)c(C)cc32)cc1` (stereo partly specified): the z-score is -0.817 (inactive). For `CC(CCN1CCCCc2nc(C)c(C)cc21)=NOC(C)CN1CCCCc2nc(C)c(C)cc21` (stereo unspecified) the value was 0.187 (inactive). For `O=C1[C@H]2[C@H]3[C@H](O)[C@H](O)CC(=NOCc4ccccc4)[C@@H]3CC[C@H]2C(=O)N1C1CCCCC1` the value was 0.519 (inactive); for `COc1ccc([Si](C)(C)[C@@H]2[C@@H](CCO)O[C@]3(C(=O)N(Cc4ccc(NC(C)=O)cc4)c4ccccc43)[C@H]2C)cc1`, 3.57 (inactive). For `Cc1cc2c(c(=O)o1)[C@H](O)[C@H]1O[C@H]1C2=O` the value was -1.06 (inactive). For `O=C1[C@H]2[C@H]3[C@H](O)[C@H](O)CC(=NOC[C@@H](O)COCc4ccco4)[C@H]3CC[C@H]2C(=O)N1C1CCCCC1`, the z-score was 3.33 (inactive). For `[N-]=[N+]=Nc1ccccc1C[C@@]1(C(N)=O)N=C(c2ccc(OCCCO)cc2)O[C@@H]1c1ccccc1` the value was 0.377 (inactive); for `CCOC(=O)NN=C1C[C@@H](O)[C@@H](O)[C@@H]2[C@@H]3C(=O)N(CC)C(=O)[C@@H]3CC[C@@H]12`, -0.205 (inactive); for `CC(C)NC(=O)[C@@]1(c2ccc([N+](=O)[O-])cc2)CC(=O)N(CC23CC4CC(CC(C4)C2)C3)[C@@H]1c1ccc(CO)cc1I`, 0.531 (inactive). For `COC(=O)C1(C)C=C2C(=C(c3ccccc3)C(=O)C2C)CN1` (stereo unspecified) the value was 0.593 (inactive). For `O=C1[C@H]2[C@H]3[C@H](O)[C@H](O)CC(=NO[C@@H]4O[C@H](CO)[C@@H](O)[C@H](O)[C@H]4O)[C@@H]3CC[C@H]2C(=O)N1Cc1ccccc1` the value was -0.929 (inactive); for `CCOC(=O)CCN1C(=O)[C@H]2[C@H]3[C@H](O)C=CC(=O)[C@@H]3CC[C@H]2C1=O`, -0.115 (inactive); for `Cc1cc2c(nc1C)CCCN2CC(C)ON=C1[C@H]2CCn3c(=O)n(-c4ccccc4)c(=O)n3[C@H]2[C@H](O)[C@@H]2O[C@H]12` (stereo partly specified), 0.415 (inactive). Consider `CCCCc1nc2c(c3c1C[C@H](C)OC3)CN(CCC(C)C)CC2`, for which the z-score was 7.7 (inactive).
